Compounds with a hit are over-represented: about 7.5% of the library has one in this group of screens.
NPC1 promoter act: activators of NPC1 promoter | Potency, µM (highest dose often 9.22 µM), most hits filed as activators | 320,000 tested, 2.4% active | Huh7 NPC1 promoter luciferase reporter, 24 h; note: nearly all actives have a fitted effect of over 60% in size
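Quantitative HTS used a cell-based reporter: Huh7 cells stably bearing the NPC1 promoter upstream of luciferase were treated with compounds for 24 h, and promoter activation was read as luminescence.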
FLuc counter: inhibits or activates purified firefly luciferase, miR-21 counter-screen; AID 588342; 360,000 tested, 6.9% active; Potency, µM (titrated, usually from 57.5 µM), hits mostly inhibitors; purified FLuc, Km substrates, luminescence inhibition; note: nearly all actives have a fitted effect of over 55% in size
Target sequence (P08659 whole entry, looked up): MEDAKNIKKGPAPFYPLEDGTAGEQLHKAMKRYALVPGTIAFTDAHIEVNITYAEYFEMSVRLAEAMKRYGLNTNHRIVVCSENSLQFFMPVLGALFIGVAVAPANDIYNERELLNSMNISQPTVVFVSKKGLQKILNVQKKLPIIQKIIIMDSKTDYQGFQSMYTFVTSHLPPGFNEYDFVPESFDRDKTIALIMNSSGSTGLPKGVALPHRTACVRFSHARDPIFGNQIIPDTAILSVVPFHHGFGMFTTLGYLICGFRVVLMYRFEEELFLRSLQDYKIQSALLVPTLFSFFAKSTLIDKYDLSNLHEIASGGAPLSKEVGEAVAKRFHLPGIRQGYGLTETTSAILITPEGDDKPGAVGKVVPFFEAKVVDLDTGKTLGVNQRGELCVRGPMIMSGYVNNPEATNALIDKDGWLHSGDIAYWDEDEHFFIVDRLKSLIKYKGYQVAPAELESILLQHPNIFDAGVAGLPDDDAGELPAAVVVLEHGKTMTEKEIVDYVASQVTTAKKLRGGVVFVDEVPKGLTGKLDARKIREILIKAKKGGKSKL
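Purified P. pyralis luciferase (10nM final) with 10uM D-luciferin and 10uM ATP (Km levels) in 50mM Tris acetate pH 7.5, 10mM Mg acetate, 0.01% Tween-20, 0.05% BSA; qHTS 6-point titration, ~60 µM downward; luminescence read.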
ELG1 genotox: induces genotoxicity in HEK293T cells with luciferase-tagged ELG1; Potency, µM (titrated, usually from 46 µM), hits mostly activators; AID 504466; HEK293T ELG1-luciferase reporter, luminescence, 16 h; 330,000 tested, 1.3% active; note: nearly all actives have a fitted effect of over 60% in size
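After overnight (16 hr) compound treatment at 37 °C, ELG1-luciferase HEK293T cells were lysed with ONE-Glo; luminescence quantified 30 min later at room temperature.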
Rab9 prom act: activators of Rab9 promoter | Huh7 Rab9 promoter-luciferase reporter, luminescence, 24 h | Potency, µM (highest dose often 9.22 µM), most hits filed as activators | 320,000 tested, 2.8% active | AID 485297; note: nearly all actives have a fitted effect of over 60% in size
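Luminescence read-out: Huh7 cells stably expressing Rab9-luciferase, treated 24 h with compound at 37 °C, then lysed with luciferase reagent for 10 min at ambient before reading.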
SMN2 splice enh: increases expression of the SMN2 splice variant; 210,000 tested, 2.8% active; Potency, µM (doses to about 46.1 µM), hits mostly activators; HEK293 SMN2-luciferase splicing reporter, luminescence, 30-36 h; note: nearly all actives have a fitted effect of over 55% in size
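qHTS luciferase splicing reporter: luminescence rises when SMN2 exon 7 is included in transfected HEK293 cells. Compound exposure lasted 30-36 h at 37C, with 4.5 mM final sodium butyrate as control, followed by a ONE-Glo read.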
Luc counter: counter-screen: inhibitors of Kinase-Glo firefly luciferase; Q27757; Kinase-Glo luciferase, ATP luminescence, 8 min; Potency, µM (doses to about 38.3 µM), actives largely listed as inhibitors; 200,000 tested, 0.28% active; note: nearly all actives have a fitted effect of over 60% in size
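Recombinant Kinase-Glo luciferase, 10 uM ATP (linear range), luciferin; imidazole pH 7.2 / KCl / MgCl2 / Tween / BSA buffer; 8 min RT; luminescence.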
Each line names hits and unclear results; the compound was inactive in the other large screens. Calls come from the whole dose curve; as a rule, active = well fitted curve in the direction sought with a large enough effect; inconclusive = small, poorly fitted or top-dose-only effect, or another doubt; inactive = no such curve, though single readings can be large; an effect the other way counts as inactive or inconclusive.

COc1ccc(/C=C/C(=O)Oc2ccc(/C=N/NC(=O)COc3c(C)cccc3C)cc2)cc1	SMN2 splice enh inconclusive
Cc1nc(SCc2cccc(C(=O)O)c2)nc2c1CCCC2	FLuc counter 8.5µM, SMN2 splice enh 4.5µM
O=C(CSc1nc2ccccc2s1)N/N=C/c1ccc(C(=O)O)cc1	FLuc counter 26.9µM
O=C(Nc1ccccn1)c1ccc(COc2ccccc2Cl)o1	FLuc counter 17µM, ELG1 genotox inconclusive
C[C@@]1(C(NC(=O)Cc2ccc(C(F)(F)F)cc2)c2ccc(-c3ccccc3)cc2)C[C@H]1C1CCCCC1 (stereo partly drawn)	none (no result: NPC1 promoter act, FLuc counter, ELG1 genotox, Rab9 prom act)
Cc1c(-c2ccc(Br)cc2)nc2ccccn12	NPC1 promoter act 3.2µM, FLuc counter 2.4µM, ELG1 genotox inconclusive, Rab9 prom act 2.5µM (no result: SMN2 splice enh, Luc counter)
CN(C)c1oc(-c2ccc(OCc3ccccc3)cc2)nc1C#N	FLuc counter inconclusive, ELG1 genotox 16.4µM, SMN2 splice enh inconclusive
COc1cccc2cc(C(=O)NCCC3=CCCCC3)c(=O)oc12	FLuc counter inconclusive
CSc1nn(Cc2ccc(F)cc2)c(N)c1S(=O)(=O)c1ccc(Cl)cc1	none (no result: NPC1 promoter act, ELG1 genotox, Rab9 prom act, SMN2 splice enh, Luc counter)
O=C(N/N=C/c1ccc2cccc(OCc3ccccc3)c2n1)c1ccc(Br)cc1	FLuc counter 2.7µM
O=C(NCCCCNC(=O)c1cccs1)c1cccs1	none
O=C(OCC(=O)N(C1CCCCC1)C1CCCCC1)c1ccc(O)cc1	none (no result: SMN2 splice enh, Luc counter)
Cn1c(NC(=O)c2ccccc2NC(=O)C(C)(C)C)nc2ccccc21	FLuc counter 27µM
O=C(CCc1ccc(S(=O)(=O)N2CCOCC2)cc1)OCc1nc2ccccc2s1	FLuc counter 21µM, ELG1 genotox inconclusive
O=C(N/N=C/c1ccc(F)cc1)c1ccc(Br)cc1	FLuc counter 9.5µM
COc1cc(Cl)ccc1OCc1cc(C(=O)N2CCCCCC2)no1	FLuc counter inconclusive (no result: SMN2 splice enh, Luc counter)
Cc1ccc(C(=O)CSc2nnc(C3CC3)n2C2CC2)s1	NPC1 promoter act inconclusive, FLuc counter 19µM, ELG1 genotox inconclusive, Rab9 prom act inconclusive (no result: SMN2 splice enh, Luc counter)
Cc1onc(-c2ccccc2)c1C(=O)Nc1ccc(S(=O)(=O)NC(C)(C)C)cc1	none (no result: SMN2 splice enh)
CCOC(=O)CCC(NC(=O)CCCCCCCC(=O)NC(CCC(=O)OCC)C(=O)OCC)C(=O)OCC (stereo not drawn)	none
Cc1cccc2c1cnn2C(=O)Nc1ccc(Br)cc1F	NPC1 promoter act 0.282µM, FLuc counter inconclusive, Rab9 prom act inconclusive (no result: SMN2 splice enh, Luc counter)
COc1ccc(-n2c(SCC(=O)NCc3ccccc3)nc3n[nH]c(C)c3c2=N)cc1	none (no result: NPC1 promoter act, ELG1 genotox, Rab9 prom act, SMN2 splice enh, Luc counter)
COc1cccc2cc(C(=O)NCCc3ccccc3)c(=O)oc12	FLuc counter 10.7µM, ELG1 genotox inconclusive (no result: SMN2 splice enh, Luc counter)
O=C(Nc1cccc(-c2cn3ccsc3n2)c1)c1ccccc1	FLuc counter 11µM
Cc1nc(N)sc1C(=O)Nc1ccccc1	NPC1 promoter act inconclusive, FLuc counter inconclusive, ELG1 genotox inconclusive, Rab9 prom act inconclusive
O=c1ccc2cc(S(=O)(=O)N3CCOCC3)ccc2o1	SMN2 splice enh 7.9µM
Cc1ccnc(NC(=O)c2sc3ccccc3c2Cl)c1	NPC1 promoter act 0.1µM, FLuc counter 0.12µM, ELG1 genotox 0.92µM, Rab9 prom act 0.32µM, SMN2 splice enh 3.2µM
Cc1csc(NC(=O)c2cnc3ccccc3n2)n1	NPC1 promoter act inconclusive, FLuc counter 2.4µM, ELG1 genotox inconclusive, Rab9 prom act inconclusive (no result: SMN2 splice enh, Luc counter)
COc1cccc(-c2noc(-c3cc4ccccc4oc3=O)n2)c1OC	FLuc counter 2.7µM (no result: NPC1 promoter act, ELG1 genotox, Rab9 prom act, SMN2 splice enh, Luc counter)
CCOC(=O)C1=C(O)/C(=C/c2ccc(CNC(=O)C(=O)Nc3ccc(C)cc3)o2)N=C1C	FLuc counter 7.6µM, ELG1 genotox inconclusive
Cc1cc2c(s1)c1c(n2C)C(=O)N(Cc2ccccc2F)C1	none (no result: ELG1 genotox, SMN2 splice enh, Luc counter)
O=C(COC(=O)Cc1ccsc1)Nc1cccc(F)c1	none (no result: SMN2 splice enh, Luc counter)
Cn1c(SCc2ccc(C(=O)Nc3nccs3)cc2)nnc1-c1ccccc1	FLuc counter 15.1µM
Cc1ccccc1-c1nnc(SCC#N)o1	none (no result: SMN2 splice enh)
c1cc2c(cc1C1=NNC(=NC3CC3)SC1)OCCO2	NPC1 promoter act 0.0003µM, FLuc counter 0.239µM, ELG1 genotox inconclusive, Rab9 prom act 0.0013µM, Luc counter 2.24µM
O=C(NCCCNC(=O)c1cccs1)c1cccs1	none
Cc1ccc(C(=O)COC(=O)CCC(=O)NC2CCCCC2)cc1C	FLuc counter 9.53µM
COc1ccc2c(c1)c1nc3n(c(=O)c1n2CC(=O)Nc1ccccc1)CCCS3	none (no result: SMN2 splice enh, Luc counter)
COc1c(OC(C)=O)ccc(/C=C/c2ccc3cccc(OCc4ccccc4)c3n2)c1[N+](=O)[O-]	NPC1 promoter act inconclusive, FLuc counter 1.5µM, Rab9 prom act inconclusive
COc1ccc(C2Nc3ccccc3C(=O)N2c2ccc(C)cc2)cc1Cn1nnc2ccccc21 (stereo not drawn)	NPC1 promoter act inconclusive, ELG1 genotox inconclusive, Rab9 prom act inconclusive (no result: SMN2 splice enh, Luc counter)
CC(C)CNC(=S)N1CCN(c2nc(-c3ccc(Cl)cc3)cs2)CC1	none (no result: SMN2 splice enh, Luc counter)
O=C(OCCOc1ccccc1)c1cccc(S(=O)(=O)N2CCOCC2)c1	none (no result: SMN2 splice enh, Luc counter)
Cc1ccc(NC(=O)COC(=O)Cn2ccc(=O)[nH]c2=O)cc1C	none (no result: NPC1 promoter act, FLuc counter, Rab9 prom act, SMN2 splice enh, Luc counter)
Cc1nn2cc(-c3ccc(Cl)cc3)cnc2c1Cl	NPC1 promoter act 3.5µM, FLuc counter inconclusive, ELG1 genotox inconclusive, Rab9 prom act 3.2µM, SMN2 splice enh 5.6µM
CS(=O)(=O)N1CCN(c2nc(-c3ccc(F)cc3)cs2)CC1	FLuc counter 11µM

Screening results from PubChem.
